# Measurements as given in PubChem BioAssay (NCI).
# The panel holds about 83,000 compounds, 20% with a hit somewhere; the sample as a whole holds those more often.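 How to read the values: 0–100, growth inhibition (40 = 60% inhibited); 0, no net growth; -100 to 0, cell death (-40 = 40% of starting cells died; -100 = all dead).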 Calls of active or inactive are those of the source. How the source made its calls: active means growth percent below 10; inactive means the rest.
# Legend:
# Test in all cases: NCI-60 one-dose screen, 48 h (100 = growth as untreated, 0 = no growth, -100 = all killed)
# Conditions in all cases: 10 µM unless noted
# SK-MEL-2 melanoma = test system: SK-MEL-2 melanoma
# EKVX NSCLC = test system: EKVX NSCLC
# SN12C renal = test system: SN12C renal
# UO-31 renal = test system: UO-31 renal
# TK-10 renal = test system: TK-10 renal
# ACHN renal = test system: ACHN renal
# CAKI-1 renal = test system: CAKI-1 renal
# A498 renal = test system: A498 renal
# CCRF-CEM leukemia = test system: CCRF-CEM leukemia
# MOLT-4 leukemia = test system: MOLT-4 leukemia
Structure (SMILES),growth (SK-MEL-2 melanoma),growth (EKVX NSCLC),growth (SN12C renal),growth (UO-31 renal),growth (TK-10 renal),growth (ACHN renal),growth (CAKI-1 renal),growth (A498 renal),growth (CCRF-CEM leukemia),growth (MOLT-4 leukemia)
CCCCCCCCNc1cccc2c1C(=O)c1ccccc1C2=O,108% (inactive),109% (inactive),97.6% (inactive),92.2% (inactive),98.3% (inactive),111% (inactive),98.3% (inactive),81.1% (inactive),112% (inactive),90.5% (inactive)
O=c1[nH]c2c3ccncc3cc(-c3cccc(Cl)c3)c2c2cnccc12,64.1% (inactive),74.8% (inactive),57.1% (inactive),30.6% (inactive),0.334% (active),17.2% (inactive),63.3% (inactive),50.2% (inactive),56.4% (inactive),76.9% (inactive)
O=C(/C(=C(\C(=O)c1ccccc1)c1ccccc1)c1ccccc1)c1ccccc1,81.5% (inactive),40.5% (inactive),62.5% (inactive),63.3% (inactive),86.8% (inactive),39.5% (inactive),57.8% (inactive),79.9% (inactive),16.2% (inactive),-7.63% (active)
COc1ccc(/C=C/C(=O)NCC(C)O)cc1 (stereo not given),93.3% (inactive),99.4% (inactive),105% (inactive),81.9% (inactive),89.1% (inactive),102% (inactive),95.8% (inactive),92.7% (inactive),106% (inactive),109% (inactive)
Cc1ccc(N(CC(=O)Nc2ccc(S(=O)(=O)NC3CCN(C)CC3)cc2)S(=O)(=O)c2ccc(Cl)cc2)cc1,104% (inactive),99.4% (inactive),85% (inactive),83.3% (inactive),105% (inactive),96.6% (inactive),89% (inactive),84.6% (inactive),20.9% (inactive),70.5% (inactive)
CCCNc1nc(N(C)O)nc(N(C)O)n1,74.1% (inactive),36.9% (inactive),47.1% (inactive),21.7% (inactive),65.1% (inactive),14.5% (inactive),25% (inactive),22.3% (inactive),6.78% (active),14.8% (inactive)
Cn1c(=O)c2c(nc(Br)n2CC(=O)Nc2ccc(F)cc2)n(C)c1=O,99.1% (inactive),102% (inactive),109% (inactive),80.9% (inactive),115% (inactive),104% (inactive),95.9% (inactive),117% (inactive),90.1% (inactive),91.9% (inactive)
CCN1CCN(C(=O)[C@]23CC[C@@H](C)[C@H](C)[C@H]2C2=CC[C@@H]4[C@@]5(C)C/C(=C/c6cccc(OC)c6OC)C(=O)C(C)(C)[C@@H]5CC[C@@]4(C)[C@]2(C)CC3)CC1,84.6% (inactive),27.7% (inactive),43.2% (inactive),30.3% (inactive),95.9% (inactive),41.9% (inactive),31.4% (inactive),77.7% (inactive),30.2% (inactive),10.1% (inactive)
CC(C)=CCC[C@](C)(O)[C@H]1CC[C@]2(C)[C@@H]1CC[C@@H]1[C@@]3(C)C/C(=C/c4ccc(Br)cc4)C(=O)C(C)(C)[C@@H]3CC[C@]12C,113% (inactive),94.3% (inactive),88% (inactive),70.4% (inactive),130% (inactive),98.1% (inactive),64.7% (inactive),80.8% (inactive),83.4% (inactive),84.1% (inactive)
Clc1cc(Cl)cc(Nc2ccc3c(OCCCN4CCOCC4)cccc3n2)c1,87.8% (inactive),62.2% (inactive),76.1% (inactive),28.6% (inactive),80.5% (inactive),49.9% (inactive),56.6% (inactive),59.8% (inactive),29.5% (inactive),22.5% (inactive)
COC(=O)[C@]12CC[C@@H](C)[C@H](C)[C@@H]1C1=CC[C@@H]3[C@@]4(C)C[C@@H](O)OC[C@](C)(C=O)C4C(=O)C[C@@]3(C)[C@]1(C)CC2 (stereo not given in full),-22.4% (active),21% (inactive),11.4% (inactive),7.68% (active),9.25% (active),7.86% (active),7.25% (active),-0.985% (active),-7.54% (active),-9.93% (active)
Oc1ccc(Nc2ccccc2)cc1,125% (inactive),81.6% (inactive),90.3% (inactive),68.4% (inactive),117% (inactive),46.9% (inactive),65.4% (inactive),87.4% (inactive),0.482% (active),88.6% (inactive)
CN(C)c1ccc(C(=O)c2ccc(N(C)C)c(N)c2)cc1N,61.6% (inactive),50.9% (inactive),49.7% (inactive),64.9% (inactive),67.3% (inactive),50.5% (inactive),41% (inactive),25% (inactive),36.4% (inactive),24.4% (inactive)
Nc1c2c(nc3ccc(Cl)cc13)CC(c1ccc(O)cc1)CC2=O (stereo not given),61.3% (inactive),29.8% (inactive),58.7% (inactive),60% (inactive),81.5% (inactive),49.4% (inactive),48.3% (inactive),86.5% (inactive),43.4% (inactive),46.9% (inactive)
C[C@H]1[C@H]2C3=CC[C@@H]4[C@@]5(C)C/C(=C/c6ccco6)C(=O)C(C)(C)[C@@H]5CC[C@@]4(C)[C@]3(C)CC[C@@]2(C(=O)N2CCOCC2)CC[C@@H]1C,106% (inactive),88.4% (inactive),73.8% (inactive),49% (inactive),99.6% (inactive),53.7% (inactive),42.5% (inactive),94% (inactive),14.2% (inactive),6.22% (active)
Cn1cc(-c2csc(-c3c[nH]c4ccc(F)cc34)n2)c2cccnc21,41.2% (inactive),60.4% (inactive),64.5% (inactive),77.1% (inactive),69.7% (inactive),48.8% (inactive),36.9% (inactive),27% (inactive),39.7% (inactive),46.7% (inactive)
CSc1ccc(N(C)c2nc(C)nc3c2CCC3)cc1,24% (inactive),52.6% (inactive),18.4% (inactive),29.3% (inactive),56.6% (inactive),18.3% (inactive),20.5% (inactive),-8.39% (active),8.07% (active),6.54% (active)
N=C(N)N=Nc1ccc(O)cc1,105% [100 µM] (inactive),96% [100 µM] (inactive),104% [100 µM] (inactive),81.9% [100 µM] (inactive),124% [100 µM] (inactive),20.8% [100 µM] (inactive),53.4% [100 µM] (inactive),126% [100 µM] (inactive),91.2% [100 µM] (inactive),88.4% [100 µM] (inactive)
COc1ccc(CCN2C(=O)C(C)(C)SC2=S)cc1OC,107% (inactive),94% (inactive),96% (inactive),88.9% (inactive),96.3% (inactive),104% (inactive),88.1% (inactive),99.3% (inactive),92.3% (inactive),101% (inactive)
N#C/C(=C\c1ccc(-c2ccc(Br)cc2)o1)c1nc(-c2ccco2)cs1,103% (inactive),41.6% (inactive),92.3% (inactive),74.7% (inactive),38.7% (inactive),95.8% (inactive),88.8% (inactive),101% (inactive),89.9% (inactive),94.2% (inactive)
CN1CCN(CCOc2ccc(-c3cnc4c(-c5cccc(F)c5)cnn4c3)cc2)CC1,97.8% (inactive),76.3% (inactive),60.6% (inactive),39.2% (inactive),102% (inactive),70.2% (inactive),64.5% (inactive),45.2% (inactive),20.9% (inactive),16.6% (inactive)
CCCCCCCC(=O)SCC/C=C/[C@@H]1CC(=O)NCc2cccc(n2)CN(Cc2ccc3ccccc3c2)CC(=O)N[C@@H](C(C)C)C(=O)O1,56.5% (inactive),53.9% (inactive),57.1% (inactive),36.4% (inactive),21.6% (inactive),34.7% (inactive),35.8% (inactive),0.931% (active),15.6% (inactive),2.35% (active)
Cc1ccc(N(CC(=O)Nc2ccc(S(=O)(=O)N3CCC(N4CCCC4)CC3)cc2)S(=O)(=O)c2ccc(Cl)cc2)cc1,91.9% (inactive),70.1% (inactive),-35.7% (active),38.1% (inactive),112% (inactive),-38.4% (active),18.2% (inactive),65.6% (inactive),3.02% (active),2.28% (active)
